# From PubChem BioAssay AID2061322 (National Center for Advancing Translational Sciences (NCATS), 2025)
# Results filed as inconclusive are left out. The source made the active and inactive calls. Calls follow the shape of the dose curve; as a rule, active = well fitted inhibition curve with a large enough effect; inconclusive = small, poorly fitted or top-dose-only effect; inactive = flat fitted curve, though single readings scatter.
# Assay: Identification of antibody-drug conjugate (ADC) payloads which are substrates of ATP-binding cassette drug efflux transporters: ABCG2-HEK293-R5 cell line with Ko143
# Details: ABCG2-HEK293-R5 with Ko143, CellTiter-Glo viability, 48 h
# Description: Antibody-drug conjugates (ADCs) feature an antibody recognizing a specific protein joined to a potent toxic payload. Numerous antibody-drug conjugates have received FDA approval; however, clinical resistance arises. Resistance mechanisms include decreased expression or mutation of the antibody target, impaired payload release, or increased expression of ATP-binding cassette (ABC) efflux transporters associated with multidrug resistance. We therefore sought to characterize the interaction of ABC multidrug transporters with ADC payloads. We performed a high-throughput screen with 27 common ADC payloads using cells lines expressing ABC transporters P-glycoprotein (P-gp, encoded by ABCB1) or ABCG2 (encoded by ABCG2). Confirmatory assays were also performed using cells transfected to express P-gp, ABCG2, or MRP1 (encoded by ABCC1). Several commonly used ADC payloads were substrates of P-gp, including calicheamicin gamma1, monomethyl auristatin E, DM1, and DM4. All the pyrrolobenzodiazepines tested - SJG136, SGD-1882, SG2057, and SG3199 - were substrates of P-gp, ABCG2, and MRP1. […] These findings highlight the risk of transporter-mediated resistance with certain ADC payloads and underscore the importance of selecting payloads that evade ABC transporter recognition in future ADC development.
# HEK-293 cells were transfected with empty vector (pcDNA) or vector containing the human ABCB1 (MDR-19), ABCG2 (R-5), or ABCC1 gene (MRP1) and were maintained in EMEM with 2 mg/mL G418 added to maintain transporter expression. The HeLa derivative KB-3-1 and the P-gp overexpressing KB-8-5-11 subline were maintained in DMEM; KB-8-5-11 additionally received 100 ng/mL colchicine. H460 parental cells were obtained from the Division of Cancer Treatment and Diagnosis Tumor Repository, National Cancer Institute at Frederick, MD and were cultured in RPMI. The ABCG2 expressing subline H460 MX20 was generated by selecting H460 cells in 20 nM mitoxantrone. Media in all cases was supplemented with 10% FBS and 1% penicillin-streptomycin. We explored 27 common ADC payloads, in two orthogonal, paired cell line sets-a drug selected and transfected set for each transporter--to identify substrates of the ABC transporters P-gp and ABCG2. Compounds were sourced from Levena Biopharma (San Diego, CA), Selleck Chem (Houston, TX), ChemieTek (Indianapolis, IN), or Microsource Discovery Systems (Gaylordsville, CT). Screening was performed as previously described. Briefly, cells were plated at a density of 500 cells/well in 1536 well plates with compounds added using a 1536-head pin tool (Kalypsys, San Diego CA). Cells were incubated with cytotoxic drugs and processed with CellTiter Glo reagent (Promega, Madison, WI) to determine viability after 48 hours. P-gp substrates were identified by comparing compound activity between paired sets of low-expressing (sensitive) and over-expressing (resistant) cell lines.
row,SMILES,Potency
1,COC(=O)c1cc2c3c(cc(O)c2[nH]1)N(C(=O)c1cc2cc(OC)c(OC)c(OC)c2[nH]1)CC3CCl (stereo not given),4.2 nM (active)
2,CN(C)CCOc1ccc2[nH]c(C(=O)N3C[C@@H](CCl)c4c3cc(O)c3ccccc43)cc2c1,1.9 nM (active)
3,CC(C)(C)OC(=O)Nc1ccc2[nH]c(C(=O)N3C[C@@H](CCl)c4c3cc(O)c3ccccc43)cc2c1,30 nM (active)
4,CCN(C(C)=O)[C@H]1CO[C@@H](O[C@H]2[C@H](O[C@H]3C#C/C=C\C#C[C@]4(O)CC(=O)C(NC(=O)OC)=C3/C4=C\CSSSC)O[C@H](C)[C@@H](NO[C@H]3C[C@H](O)[C@H](SC(=O)c4c(C)c(I)c(O[C@@H]5O[C@@H](C)[C@H](O)[C@@H](OC)[C@H]5O)c(OC)c4OC)[C@@H](C)O3)[C@@H]2O)C[C@@H]1OC,33.6 nM (active)
5,CCN[C@H]1CO[C@@H](O[C@H]2[C@H](O[C@H]3C#C/C=C\C#C[C@]4(O)CC(=O)C(NC(=O)OC)=C3/C4=C\CSSSC)O[C@H](C)[C@@H](NO[C@H]3C[C@H](O)[C@H](SC(=O)c4c(C)c(I)c(O[C@@H]5O[C@@H](C)[C@H](O)[C@@H](OC)[C@H]5O)c(OC)c4OC)[C@@H](C)O3)[C@@H]2O)C[C@@H]1OC,3 nM (active)
